Experimental data as given in PubChem BioAssay AID1645872 (National Center for Advancing Translational Sciences (NCATS), 2021).
Records with an inconclusive call do not appear. Activity calls are given as the source filed them. Calls follow the shape of the dose curve; as a rule, active = well fitted inhibition curve with a large enough effect; inconclusive = small, poorly fitted or top-dose-only effect; inactive = flat fitted curve, though single readings scatter. Numbered stars: 1 amine (or outer) side, 2 acyl side, 3 side chain; on linkers, the order of the positions; unused ones are H or OH. Peptide text beside a SMILES is read from it. CO = O=C([*:1])[*:2]

Each molecule was assayed against Papain (Carica papaya) (UniProt P00784) (assay: Confirmatory qHTS assay for inhibitors of the protease papain). Conditions: papain Z-FR-AMC cleavage, fluorescence; series mostly up to 49.8 µM.
Chain of Papain (Carica papaya) (P00784 whole entry, looked up): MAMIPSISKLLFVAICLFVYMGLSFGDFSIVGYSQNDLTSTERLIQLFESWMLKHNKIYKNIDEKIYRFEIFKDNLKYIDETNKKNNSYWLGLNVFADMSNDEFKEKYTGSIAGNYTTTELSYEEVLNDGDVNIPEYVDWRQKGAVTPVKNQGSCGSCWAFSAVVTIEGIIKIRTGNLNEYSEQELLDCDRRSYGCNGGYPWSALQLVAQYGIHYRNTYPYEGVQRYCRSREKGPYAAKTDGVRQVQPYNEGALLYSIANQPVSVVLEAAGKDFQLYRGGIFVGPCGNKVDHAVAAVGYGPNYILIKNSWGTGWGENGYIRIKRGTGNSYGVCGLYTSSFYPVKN
Excerpt: Principal Investigator: Sam Michael National Center for Advancing Translational Sciences, National Institutes of Health, Rockville, MD Current high-throughput screening (HTS) assay validation is often a manual process, though this can be enhanced by design-of-experiment approaches. An artificial intelligence-driven (AI/ML) assay optimization was developed as part of the NCATS A Specialized Platform for Innovative Research Exploration (ASPIRE) Initiative to accelerate preclinical drug discovery. We describe the development of an autonomous Cloud-based computational driven assay optimization system using the Kebotix adaptive optimization algorithm. The Kebotix Bayesian optimization algorithm identify and test the global optimum of the full 294 design-of-experiment (DOE) with a high optimization probability > 95%, and achieved a five-fold reduction in costs for reagents and lab supplies and HTE run-time. The proposed algorithm found suitable conditions for optimal assay performance. A cell-free assay for papain protease activity was chosen for proof-of-concept. This assay was ideal because its low cost and suitable for large amount of experiments, and previous NCATS experience would allow for historical comparisons. […] Described herein is the results of the papain qHTS assay.
PROTOCOL TABLE SEQUENCE No. (e.g., 1, 2, 3, etc.); PARAMETER (e.g., Cells, Incubation, Reagent, etc.); VALUE and DESCRIPTION. 1; Reagent; 3 uL; 4/3x Enzyme solution (working concentration of 5 nM) or 3 uL buffer 2; Compounds; 17 nL; library compounds and controls (working concentration of 169 nM - […]) 3; Time; 15 min; room temperature incubation 4; Reagent; 1 uL; 4x 2 uM Z-FR-AMC substrate 5; Centrifugation; 1000 rpm; 15 sec centrigure 6; Detection; Fluorescence Read 1; ViewLux plate reader 7; Time; 10 min; room temperature incubation 8; Detection; Fluorescence Read 2; ViewLux plate reader NOTES (numbers refer to Sequence numbers above; values are from representative experiments) 1; Dispense 3 uL of [4/3x] 5 nM Papain-buffer solution in medium-binding black solid-bottom Greiner plates (789176-F); columns 1-2 and […]. Dispense 3 uL of assay buffer (100 mM Na-acetate pH 5.5, 5 mM DL-Cysteine, 0.01% Tween20) to columns 3 and 4. 2; Compounds are single pin-transferred (17 nL) for a final concentration range of 0.664 nM - 39.2 uM. 3; Room temperature incubation. 4; Dispense 1 uL of [4x] 2 uM Z-FR-AMC substrate solution into the assay plate, columns 1 - 48. 5; Centrifuge the assay plate to remove bubbles. 6; Initial fluorescence signal (Read 1) is obtained using the ViewLux plate reader (PerkinElmer) equipped with a 340(30) nm excitation filter; 450(20) nm emission filter; 2 sec exposure time at energy set to 2000. 7; Room temperature incubation in the dark. 8; Final fluorescence signal (Read 2) is obtained using the ViewLux plate reader (PerkinElmer) equipped with a 340(30) nm excitation filter; 450(20) nm emission filter; 2 sec exposure time at energy set to 2000.

Potency, active:
N#Cc1nc(Nc2ccccc2)nc(NC2CCCC2)n1 81.4 nM
CCOc1nc(C#N)nc(N2CCCCC2)n1 182 nM
N#Cc1nc(Nc2ccc(F)cc2)nc(NC2CCCC2)n1 102 nM
N#Cc1nc(Nc2cc(F)cc(F)c2)nc(NC2CCCC2)n1 162 nM
N#Cc1nc(Nc2cccc(F)c2)nc(NC2CCCC2)n1 115 nM
Cc1cccc(Nc2nc(C#N)nc(NC3CCCC3)n2)c1 64.7 nM
CC(C)C(NC(=O)C(CCCN=C(N)N)NC(=O)NC(Cc1ccccc1)C(=O)O)C(=O)NC(C=O)CCCN=C(N)N (stereo not drawn) ({Phe-CO}-Arg-Val-Arg-aldehyde; configuration not given here) 12.9 nM
N#Cc1nc(Nc2cccc(Cl)c2)nc(NC2CCCC2)n1 289 nM
COc1ccc(Nc2nc(C#N)nc(NC3CCCC3)n2)cc1 102 nM
CC(=O)N[C@@H](CC(C)C)C(=O)N[C@@H](CC(C)C)C(=O)N[C@H](C=O)CCCN=C(N)N 10.2 nM
CC(C)C[C@H](NC(=O)[C@@H](NC(=O)N[C@@H](Cc1ccccc1)C(=O)O)[C@H]1CCN=C(N)N1)C(=O)N[C@H](C=O)Cc1ccccc1 10.2 nM
COc1cccc(Nc2nc(C#N)nc(NC3CCCC3)n2)c1 57.6 nM

Potency, inactive:
O=c1oc(Cl)c(Cl)c2ccccc12
